Each structure is given as a SMILES string. The panel holds about 79,000 compounds, 15% with a hit somewhere; the sample as a whole holds those more often. Unmarked numbers belong to inactive results. Calls of active or inactive are those of the source. No stated cut-off is given here; in the data, active means growth inhibition above about 70%; inactive means the rest.

Results on 39 molecules are retold here after PubChem BioAssay (NCI).

Test [1] in a line: NCI Yeast Anticancer Drug Screen. Data for the rad50 strain (AID 155).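 Further: 0% = growth of vehicle-only cultures of the same strain.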 To be noted: S. cerevisiae rad50 strain growth inhibition; at 50.0 µM; stronger effect = higher value. Put shortly:
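Cells are treated with compound, grown, and their growth is then scored against vehicle-only cultures of the same repair-deficient yeast strain.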

Test [2] is described as follows: NCI Yeast Anticancer Drug Screen. Data for the mec2-1 strain (AID 157). The note with it: S. cerevisiae mec2-1 strain, at 50.0 µM, stronger effect = higher value. The method, boiled down:
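Compounds were applied to mec2-1 yeast cells. Their growth was then compared with that of vehicle-treated cultures to give growth inhibition.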

A short description of test [3]: NCI Yeast Anticancer Drug Screen. Data for the sgs1 mgt1 strain (AID 161).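 Further: 0% = growth of cultures given vehicle only.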 To be noted: S. cerevisiae sgs1 mgt1 strain, at 50.0 µM, stronger effect = higher value. Put shortly: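 Yeast cells carrying a defined DNA-repair defect were exposed to test compounds. Growth inhibition was measured relative to vehicle-treated controls.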
Test [4] can be described thus: NCI Yeast Anticancer Drug Screen. Data for the cln2 rad14 strain (AID 165).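 Further: 0% = growth equal to vehicle treated cultures.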 The note with it: S. cerevisiae cln2 rad14 strain, at 50.0 µM, stronger effect = higher value. The method, boiled down:
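Strain: cln2 rad14 yeast, altered in cell cycle control and DNA damage repair. Read-out: growth inhibition vs vehicle.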

A short description of test [5]: NCI Yeast Anticancer Drug Screen. Data for the bub3 strain (AID 167). The note with it: S. cerevisiae bub3 mutant strain, at 50.0 µM, stronger effect = higher value. The method, boiled down:
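Part of a panel of yeast mutants defective in DNA damage repair or cell cycle regulation. Each strain is grown with compound, and inhibition is calculated relative to solvent-treated cultures.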

Test [6] in a line: NCI Yeast Anticancer Drug Screen. Data for the mlh1 rad18 strain (AID 175). To be noted: S. cerevisiae mlh1 rad18 strain growth inhibition; at 50.0 µM; stronger effect = higher value. Put shortly: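 A repair-deficient yeast strain is exposed to test compound, and growth is scored relative to vehicle-treated controls.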

As for `COc1cc(C)c(C#N)c(OC)n1`, the growth inhibition was 19.4% in test [1]; -7.8% in test [2]; 9.9% in test [3]; 12.9% in test [4]; 20.2% in test [5]; 14.8% in test [6].

`Clc1cc(Cl)nc(Nc2ccc3c(c2)CCC3)n1`: the growth inhibition in test [1] is 23.9%; in test [2], 10.2%; in test [3], -1.15%; in test [4], -4.2%; in test [5] it was 3.9%; in test [6] it was 39.5%.

With `COC1C(=O)OC(=O)C1OC` (centres undefined), the growth inhibition in test [1] was -73%; in test [2] it was -15.1%; in test [3], -1.05%; in test [4] it was -24.7%; in test [5], -8.55%; in test [6], 14.9%.

In the case of `COc1cc2c3c(c1)nc(C)n3C(=O)C(c1ccccc1)S2` (centres undefined), the growth inhibition is -17.6% in test [1]; -5.3% in test [2]; -26.3% in test [3]; 4.1% in test [4]; 21.6% in test [5]; -23.6% in test [6].

With `CC(=O)SC1CC2CCC1C2` (centres undefined), the growth inhibition in test [1] is 0.75%; in test [2], -18.2%; in test [3], -17.4%; in test [4], 9.95%; in test [5], -19.7%; in test [6], 15.7%.

Consider `CCOc1ccc(N=Nc2c(O)n(-c3ccc(Br)cc3)c(=S)n(-c3ccc(OC)cc3)c2=O)cc1`, for which the growth inhibition in test [1] is 28.8%; in test [2], -8.7%; in test [3] it was -9.1%; in test [4] it was -24.4%; in test [5], 1.35%; in test [6], 2.3%.

In the case of `CC[N+](C)(CC)CC(O)C[N+]1(C)CC2CCCCC2C1` (centres undefined), the growth inhibition in test [1] was 13.1%; in test [2], -1.7%; in test [3], 6.2%; in test [4], -10.2%; in test [5], -4.65%; in test [6], 4.1%.

For `Cc1cc2ncn(C3OC(CO)C(O)C3O)c2cc1C` (centres undefined), the growth inhibition in test [1] was -2.7%; in test [2], 8.35%; in test [3], -8.25%; in test [4], 21.5%; in test [5] it was -8.2%; in test [6], 2.65%.

On to `CC(=O)OC1CCC2(C)C(CCC3C2CCC2(C)C(C(C)C(=O)O)CCC32)C1` (centres undefined), for which the growth inhibition in test [1] was -10.7%; in test [2], 1.85%; in test [3], 1.45%; in test [4] it was 10.8%; in test [5], -3.6%; in test [6], 3.9%.

`CN(C)c1ncnc2cn[nH]c12`: the growth inhibition in test [1] was 3.6%; in test [2], -5.75%; in test [3] it was 0.25%; in test [4], 5.7%; in test [5], 17.4%; in test [6], 0.6%.

`COc1cc(/C(=C\c2ccccc2N)C(=O)O)cc(Br)c1OC`: the growth inhibition in test [1] is 9.35%; in test [2], -8.2%; in test [3] it was -11.2%; in test [4] it was 4.65%; in test [5], 0%; in test [6], 1.65%.

For the molecule `C/C(COC(=O)c1cc(C)nc2ccccc12)=N\O`, the growth inhibition in test [1] was -22.6%; in test [2], 17%; in test [3], -0.65%; in test [4], -20.8%; in test [5] it was 21.1%; in test [6], -11.6%.

Turning to `N#CCCNC(CC(=O)O)C(=O)O` (centres undefined), the growth inhibition in test [1] was 10.7%; in test [2], 1.55%; in test [3], 14.4%; in test [4], -13.2%; in test [5], 0.5%; in test [6], -4.85%.

As to `O=C(OC1COC(n2c(=O)oc3ccc(Cl)cc32)C(OC(=O)c2ccccc2)C1OC(=O)c1ccccc1)c1ccccc1` (centres undefined), the growth inhibition in test [1] was 8%; in test [2], 2.5%; in test [3] it was 6.8%; in test [4] it was -13.2%; in test [5] it was -1.1%; in test [6] it was 10.7%.

With `C=CCNC(=S)NN(C)C`, the growth inhibition in test [1] was -42%; in test [2], -16%; in test [3], -16.9%; in test [4] it was -51.5%; in test [5], -28.2%; in test [6], -16.4%.

As for `CCOC(=O)C1=C(C)NC(C)=C(C(=O)OCC)C1`, the growth inhibition is 14.9% in test [1]; -5.8% in test [2]; -1.5% in test [3]; -41.1% in test [4]; 31.1% in test [5]; 13.5% in test [6].

Consider `COc1ccc(N2C(=O)CCC2=O)cc1`, for which the growth inhibition is -7.8% in test [1]; 0.25% in test [2]; -7.7% in test [3]; -6.15% in test [4]; -9.9% in test [5]; 4.9% in test [6].

For `COC(=O)CN(c1ccc(C#N)c2ccccc12)S(=O)(=O)c1ccccc1`, the growth inhibition in test [1] was 32.4%; in test [2], -2.35%; in test [3], 3.7%; in test [4], -4.9%; in test [5], 4.25%; in test [6], 1.45%.

As to `C/C(=C\c1ccccc1)C(O)C(=O)c1nc2ccc([N+](=O)[O-])cc2[nH]c1=O` (centres undefined), the growth inhibition in test [1] is -5.55%; in test [2] it was -33.1%; in test [3] it was -11.4%; in test [4], 21.4%; in test [5], -26.4%; in test [6], 14.5%.

As for `CC(=O)N=Cc1ccccc1O`, the growth inhibition in test [1] was -27.8%; in test [2] it was -16%; in test [3] it was -50.2%; in test [4] it was -77.7%; in test [5], -34.5%; in test [6], -20.7%.

In the case of `CC(C)(C)c1cc(CN2CCOCC2)cc(C(C)(C)C)c1O`, the growth inhibition in test [1] is 8%; in test [2], 5%; in test [3], 0.7%; in test [4], 0.15%; in test [5], -3.15%; in test [6] it was 14.3%.

For the molecule `COC1(OC)C2(Cl)CC(C(=O)O)C1(Cl)C(Cl)=C2Cl` (centres undefined), the growth inhibition is 7.55% in test [1]; 3.85% in test [2]; 19.6% in test [3]; -51.7% in test [4]; -1.35% in test [5]; 13.7% in test [6].

As to `Cc1nc(N)nc(-c2ccccc2)c1N=Nc1cc(Cl)cc(Cl)c1`, the growth inhibition in test [1] was 5.95%; in test [2] it was -8.3%; in test [3], -3.65%; in test [4], -6.45%; in test [5], -5.15%; in test [6], 7.45%.

In the case of `CCCC[N+](C)(C)CC[N+](C)(C)CCCC`, the growth inhibition is 4.25% in test [1]; -14.9% in test [2]; -10% in test [3]; -36.3% in test [4]; -1.4% in test [5]; -16.2% in test [6].

For `Cc1ccc(C(=O)OCc2ccccc2CN2CCCCC2)cc1`, the growth inhibition was 1.6% in test [1]; -8.35% in test [2]; -22.6% in test [3]; -19.7% in test [4]; 3.6% in test [5]; 2.1% in test [6].

For `CCOC(=O)CN1C(=O)CSC1=S`, the growth inhibition in test [1] was 42%; in test [2], -3.85%; in test [3] it was 24.3%; in test [4] it was 22.4%; in test [5] it was 61.4%; in test [6] it was 31.1%.

Take `CN=C1c2ccccc2C(=O)c2c1c(O)n(-c1ccccc1)c2O`: the growth inhibition was 27.9% in test [1]; 15.3% in test [2]; 20.9% in test [3]; 21.5% in test [4]; 29.4% in test [5]; 36.8% in test [6].

Take `NNC(=O)c1c(-c2cccnc2)cnc2ccccc12`: the growth inhibition in test [1] was -29.4%; in test [2], -20.6%; in test [3], -29.3%; in test [4], -6.8%; in test [5], -4.8%; in test [6], -31.4%.

Take `NOCCCCON`: the growth inhibition in test [1] is -5.05%; in test [2], -6.8%; in test [3] it was 8.95%; in test [4] it was -66.8%; in test [5], 0.25%; in test [6] it was -7.05%.

Turning to `CC(=O)[O-].[Mn+3].[O-]c1ccccc1C=NCCNCCN=Cc1ccccc1[O-]`, the growth inhibition in test [1] was 17.9%; in test [2] it was 8.1%; in test [3], 49.6%; in test [4] it was -7.35%; in test [5], 8.3%; in test [6], 51.1%.

For the molecule `COc1ccc(C(=O)N=Nc2ccccc2)cc1`, the growth inhibition in test [1] is 0.05%; in test [2], 0.7%; in test [3], -6.85%; in test [4] it was -49.9%; in test [5], 3.35%; in test [6], -13.1%.

With `CCOC(=O)C(CCCN=C(N)NC(=O)OCc1ccccc1)NC(=O)C(C(C)C)N1C(=O)c2ccccc2C1=O` (centres undefined), the growth inhibition in test [1] is 93% (active); in test [2], 78.5% (active); in test [3], 96.2% (active); in test [4], 52%; in test [5], 48.9%; in test [6], 96% (active).

Turning to `CC(N)C(C)(C)O` (centres undefined), the growth inhibition is -2.1% in test [1]; -13.7% in test [2]; 1.7% in test [3]; -12.8% in test [4]; 6.2% in test [5]; 0.05% in test [6].

On to `COc1ccc2c(c1)C1(C)CCCC(C)C1=CC2=O` (centres undefined), for which the growth inhibition is 84% (active) in test [1]; 78.3% (active) in test [2]; 82.8% (active) in test [3]; 28.1% in test [4]; 87.8% (active) in test [5]; 85% (active) in test [6].

Take `C/C=C/C(=O)OCCCCCCCCCCCC`: the growth inhibition in test [1] was -41.1%; in test [2] it was -39%; in test [3] it was -18.8%; in test [4] it was -16.8%; in test [5] it was -15.6%; in test [6], -39.8%.

Regarding `Cc1cccc(C)c1NC(=S)N(CCC#N)C1CC(C)CC(C)(C)C1` (centres undefined), the growth inhibition in test [1] is 3.45%; in test [2], 4.35%; in test [3], 19.6%; in test [4] it was -2.8%; in test [5], 19.9%; in test [6] it was -20%.

As to `O=C1C(c2ccccc2)=[N+]([O-])c2cc([N+](=O)[O-])ccc21`, the growth inhibition was -15.8% in test [1]; 5.65% in test [2]; 13.8% in test [3]; 23.2% in test [4]; 14.8% in test [5]; 36% in test [6].

Consider `CCc1ccc(OC(=O)CCl)cc1`, for which the growth inhibition in test [1] is -19.4%; in test [2] it was 9.5%; in test [3] it was -21.6%; in test [4], -28.7%; in test [5] it was -3.4%; in test [6], -42.5%.

With `[N-]=[N+]=NC1CC(n2ccc(N)nc2=O)OC1CO` (centres undefined), the growth inhibition is -3.9% in test [1]; 13.6% in test [2]; 0.8% in test [3]; -6.65% in test [4]; -8.95% in test [5]; 8.8% in test [6].
